# Measurements from PubChem BioAssay (NCATS).
# Records with an inconclusive call do not appear. Values without a mark were called inactive. Activity calls are given as the source filed them. Calls come from the whole dose curve; as a rule, active = well fitted inhibition curve with a large enough effect; inconclusive = small, poorly fitted or top-dose-only effect; inactive = flat fitted curve, though single readings scatter.
# How the values were obtained:
# Assay in all cases: Cytotoxic Profiling of Annotated Libraries Using Quantitative High-Throughput Screening (AID 1296008); note: nearly all actives have a fitted effect of over 60% in size
# Conditions in all cases: Five cell lines viability, CellTiter-Glo ATP luminescence, 48-72 h; max response: active compounds read low
# [1] = system: CRL-7250
# Method in brief: (§1)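 Cells exposed to compounds for 48 or 72 hr at 37 degrees Celsius. Viability read as ATP-coupled luminescence with CellTiter-Glo after 10 min at room temperature.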
# [2] = system: HEK293
# Method in brief: as §1
# [3] = system: HaCat
# Method in brief: as §1
# % is set by controls: 0 for no effect and ±100 for the full control effect; potency is the fitted concentration of half-maximal effect.
compound,measurement,setting,value
COC(=O)c1cc(Cl)c(NC(C)=O)cc1OC,max response,[1],2.72%
same,max response,[2],-2.05%
same,outcome,[3],inactive
CC(=O)N(CC(=O)N(C)C)c1ccccc1,max response,[1],-29.6%
same,max response,[2],-63.5%
same,max response,[3],-4.61%
O=C(O)Cn1cnnn1,max response,[1],-0.376%
same,outcome,[2],inactive
same,max response,[3],1.64%
Cc1onc(-c2c(Cl)cccc2Cl)c1C(=O)Cl,outcome,[1],inactive
same,max response,[2],-4.58%
same,max response,[3],-4.26%
CC(=O)Nc1c(I)c(NC(C)=O)c(I)c(C(=O)O)c1I,max response,[1],2.5%
same,max response,[2],2.17%
same,outcome,[3],inactive
COC(=O)c1cc(S(N)(=O)=O)ccc1OC,max response,[1],-27.4%
same,max response,[2],4.21%
same,outcome,[3],inactive
CC(=O)OC[C@H]1O[C@@H](OC(C)=O)[C@H](OC(C)=O)[C@@H]1OC(C)=O,max response,[1],-4.36%
same,max response,[2],1.73%
same,max response,[3],2.57%
Cc1cc(O)c(C)c(C)c1O,outcome,[1],inactive
same,outcome,[2],inactive
same,outcome,[3],inactive
O=C(O)CCCC[P+](c1ccccc1)(c1ccccc1)c1ccccc1,max response,[1],1.78%
same,outcome,[2],inactive
same,outcome,[3],inactive
CSCC[C@H](NC(=O)[C@H](Cc1c[nH]c2ccccc12)NC(=O)CCNC(=O)OC(C)(C)C)C(=O)N[C@@H](CC(=O)O)C(=O)N[C@@H](Cc1ccccc1)C(N)=O,max response,[1],0.728%
same,max response,[2],0.664%
same,max response,[3],-2.67%
N#Cc1cc(NC(=O)C(=O)O)c(Cl)c(NC(=O)C(=O)O)c1,outcome,[1],inactive
same,max response,[2],-3.47%
same,max response,[3],-3.53%
Cc1ncc(CO)c(CO)c1O,max response,[1],1.45%
same,max response,[2],4.28%
same,outcome,[3],inactive
O=[N+]([O-])c1nccn1CO[C@@H](CO)[C@H](O)CO,max response,[1],-17.9%
same,max response,[2],4%
same,outcome,[3],inactive
C[C@@H]1CCC[C@H](C)N1CCCC(O)(c1ccccc1)c1ccccn1 (stereo partly drawn),max response,[1],3.63%
same,max response,[2],-3.44%
same,outcome,[3],inactive
Cc1oc(=O)oc1COC(=O)[C@@H]1N2C(=O)[C@@H](NC(=O)[C@H](N)c3ccccc3)[C@H]2SC1(C)C,max response,[1],-5.05%
same,max response,[2],-0.753%
same,outcome,[3],inactive
CC(NC(CCc1ccccc1)C(=O)O)C(=O)N1C(=O)N(C)CC1C(=O)O (stereo not drawn),max response,[1],1.99%
same,outcome,[2],inactive
same,outcome,[3],inactive
CCCCOCCOC(=O)c1cccnc1,outcome,[1],inactive
same,outcome,[2],inactive
same,max response,[3],-21.3%
Cc1ccc2c(Cl)cc(Cl)c(O)c2n1,max response,[1],-1.98%
same,max response,[2],-23.5%
same,max response,[3],-10%
CC(=O)/C=C/C=C1/C2CCC(C2)C1(C)C (stereo not drawn),max response,[1],-8.75%
same,max response,[2],-13.1%
same,max response,[3],-7.21%
COc1cc(C=O)ccc1O,max response,[1],-1.68%
same,max response,[2],-1.3%
same,outcome,[3],inactive
CCCCCCn1c(=O)c2c(ncn2C)n(C)c1=O,outcome,[1],inactive
same,max response,[2],-1.62%
same,outcome,[3],inactive
CN(C)CCCOC1(Cc2ccccc2)CCCCCC1,outcome,[1],inactive
same,outcome,[2],inactive
same,max response,[3],-13.3%
Cc1nc2n(c(=O)c1CCN1CCC(C(=O)c3ccc(F)cc3)CC1)CCS2,Potency,[1],9.44 µM (active)
same,Potency,[2],8.41 µM (active)
same,max response,[3],1.44%
CC(C)C(=O)OCc1cccc(OC(=O)[C@@H]2N3C(=O)[C@@H](NC(=O)Cc4ccccc4)[C@H]3SC2(C)C)c1,outcome,[1],inactive
same,outcome,[2],inactive
same,max response,[3],-11.1%
CCOc1ccccc1OCC1CNCCO1 (stereo not drawn),max response,[1],-6.41%
same,outcome,[2],inactive
same,max response,[3],0.667%
CCc1cccc2c(CCO)c[nH]c12,max response,[1],-8.62%
same,max response,[2],-6.21%
same,max response,[3],2.18%
O=c1[nH]c2ccccc2c(=O)n1CCCl,max response,[1],-4.5%
same,max response,[2],-6.35%
same,outcome,[3],inactive
C#Cc1ccc(-c2ccccc2F)cc1,max response,[1],-10.3%
same,max response,[2],-8.83%
same,max response,[3],3.65%
[O-][n+]1cccc(/C(Cl)=N/OC[C@@H](O)CN2CCCCC2)c1,max response,[1],4.98%
same,max response,[2],-1.36%
same,max response,[3],2.38%
Cc1cc(CCCOc2c(C)cc(-c3noc(C(F)(F)F)n3)cc2C)on1,outcome,[1],inactive
same,max response,[2],-24.5%
same,outcome,[3],inactive
O=C1CC2(CCCC2)CC(=O)N1CCNCC1COc2ccccc2O1 (stereo not drawn),max response,[1],-5.57%
same,outcome,[2],inactive
same,max response,[3],-0.105%
